The panel holds about 83,000 compounds, 20% with a hit somewhere; the sample as a whole holds those more often.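 Cell lines were cultured in 96-well plates, exposed to a single compound concentration, and assessed for percent growth 48 hours later.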 Activity calls are given as the source filed them. Rule for the calls: active = growth percent below 10; inactive = the rest.
Assays:
Assay in all cases: NCI-60 one-dose screen, 48 h (100 = growth as untreated, 0 = no growth, -100 = all killed)
Settings in all cases: 10 µM unless noted
HCT-15 colon = test system: HCT-15 colon
HT29 colon = test system: HT29 colon
SNB-75 CNS = test system: SNB-75 CNS
SNB-19 CNS = test system: SNB-19 CNS
U251 CNS = test system: U251 CNS
PC-3 prostate = test system: PC-3 prostate
SK-MEL-5 melanoma = test system: SK-MEL-5 melanoma
UACC-62 melanoma = test system: UACC-62 melanoma
LOX IMVI melanoma = test system: LOX IMVI melanoma
SK-MEL-28 melanoma = test system: SK-MEL-28 melanoma
SK-MEL-2 melanoma = test system: SK-MEL-2 melanoma
EKVX NSCLC = test system: EKVX NSCLC
SN12C renal = test system: SN12C renal
UO-31 renal = test system: UO-31 renal
TK-10 renal = test system: TK-10 renal
ACHN renal = test system: ACHN renal
CAKI-1 renal = test system: CAKI-1 renal
A498 renal = test system: A498 renal
CCRF-CEM leukemia = test system: CCRF-CEM leukemia
MOLT-4 leukemia = test system: MOLT-4 leukemia

Measured: growth

Nc1c(C(=O)Nc2ccccc2Cl)sc2nc3c(cc12)C(O)CCC3 (stereo not given)
inactive: HCT-15 colon 30.5% | SNB-75 CNS 22.9% | SNB-19 CNS 41.6% | U251 CNS 29.4% | PC-3 prostate 36.8% | SK-MEL-5 melanoma 21.4% | UACC-62 melanoma 47.9% | LOX IMVI melanoma 45.5% | SK-MEL-28 melanoma 79.2% | SK-MEL-2 melanoma 36.5% | EKVX NSCLC 40.7% | SN12C renal 59.7% | UO-31 renal 56.9% | TK-10 renal 45.8% | ACHN renal 57.1% | CAKI-1 renal 49.6% | A498 renal 18% | CCRF-CEM leukemia 17.7% | MOLT-4 leukemia 38.9%
active: HT29 colon 6.13%

CCOC(=O)c1ccc2[nH]c(O)c(C(=Nc3ccc(N(C)C(=O)CN4CCN(C)CC4)cc3)c3ccccc3)c2c1
active: HCT-15 colon -23.6% | HT29 colon -33.8% | SNB-75 CNS -99.2% | SNB-19 CNS 2.34% | U251 CNS -86.4% | PC-3 prostate 4.9% | SK-MEL-5 melanoma -94% | LOX IMVI melanoma -93.2% | SK-MEL-28 melanoma -11.9% | SK-MEL-2 melanoma -59.2% | EKVX NSCLC -3.53% | UO-31 renal -41.6% | TK-10 renal -70% | ACHN renal 2.92% | CAKI-1 renal -0.635% | A498 renal -59.9% | CCRF-CEM leukemia 4.58% | MOLT-4 leukemia -14%
inactive: UACC-62 melanoma 17% | SN12C renal 11.4%

C#CCOc1ccc2ncnc(Nc3ccc(NC(=O)CCl)cc3)c2c1
active: HCT-15 colon -32.4% | HT29 colon -60% | SNB-19 CNS -22.2% | U251 CNS -83.7% | PC-3 prostate 6.66% | SK-MEL-5 melanoma -90.6% | UACC-62 melanoma -10.1% | LOX IMVI melanoma -80.1% | SK-MEL-2 melanoma -7.65% | EKVX NSCLC -0.0323% | SN12C renal -13.2% | UO-31 renal -25.8% | TK-10 renal 1.64% | ACHN renal -51.2% | CCRF-CEM leukemia -23.7% | MOLT-4 leukemia -8.27%
inactive: SNB-75 CNS 42% | SK-MEL-28 melanoma 36.2% | CAKI-1 renal 35.8% | A498 renal 55.9%

COc1cc(-n2cc(-c3cc(O)c(C/C=C(\C)CCC=C(C)C)c(O)c3)nn2)cc2c1O[C@]1(C)CC[C@@H](O)C(C)(C)[C@H]1C2
active: HCT-15 colon -12.2% | HT29 colon -34.6% | SNB-75 CNS 7.34% | U251 CNS 4.31% | SK-MEL-5 melanoma -61.4% | UACC-62 melanoma -30.2% | LOX IMVI melanoma -79.9% | SK-MEL-2 melanoma -17.1% | UO-31 renal -53.8% | CCRF-CEM leukemia 0.511% | MOLT-4 leukemia -0.403%
inactive: SNB-19 CNS 32.5% | PC-3 prostate 16.2% | SK-MEL-28 melanoma 35.7% | EKVX NSCLC 28% | SN12C renal 24.9% | TK-10 renal 40.2% | ACHN renal 16.6% | CAKI-1 renal 12% | A498 renal 10.7%

N#CC1C=CN(CC(N)=O)c2ccc3cccnc3c21 (stereo not given)
inactive: HCT-15 colon 96.2% | HT29 colon 88.3% | SNB-75 CNS 87.2% | SNB-19 CNS 96.1% | U251 CNS 91.7% | PC-3 prostate 84.2% | SK-MEL-5 melanoma 96.5% | UACC-62 melanoma 96.9% | LOX IMVI melanoma 97.5% | SK-MEL-28 melanoma 104% | SK-MEL-2 melanoma 116% | EKVX NSCLC 97.9% | SN12C renal 96.3% | UO-31 renal 97.9% | TK-10 renal 115% | ACHN renal 104% | CAKI-1 renal 91.2% | A498 renal 85.9% | CCRF-CEM leukemia 78% | MOLT-4 leukemia 98%

O=C1/C(=C/c2ccc(Cl)cc2)COc2ccc(O)c(O)c21
inactive: HT29 colon 15.5% | SNB-75 CNS 18.2% | SNB-19 CNS 24.9% | SK-MEL-5 melanoma 56% | SK-MEL-28 melanoma 60.2% | SK-MEL-2 melanoma 69.9% | EKVX NSCLC 51.7% | TK-10 renal 16.7% | A498 renal 114%
active: HCT-15 colon -1.01% | U251 CNS -57% | PC-3 prostate -6% | UACC-62 melanoma 4.2% | LOX IMVI melanoma -84.8% | SN12C renal -51.5% | UO-31 renal -98.5% | ACHN renal -66.3% | CAKI-1 renal -13.8% | CCRF-CEM leukemia 4.29% | MOLT-4 leukemia 3.43%

COC1C[C@H](O[C@@H]2C[C@H](O[C@@H]3C[C@H](O[C@@H]4C(=O)c5c(cc6cc(O[C@H]7C[C@@H](O[C@H]8C[C@@H](O)[C@H](O)C(C)O8)[C@H](O)C(C)O7)c(C)c(O)c6c5O)C[C@H]4C(OC)C(=O)[C@@H](O)[C@@H](C)O)OC(C)[C@H]3O)OC(C)[C@@H]2O)OC(C)[C@@H]1O (stereo not given in full)
active: HT29 colon -8.54% | SNB-75 CNS -59% | SNB-19 CNS 0.994% | U251 CNS 0.915% | PC-3 prostate 9.36% | SK-MEL-5 melanoma -37.9% | UACC-62 melanoma -64.7% | LOX IMVI melanoma -3.35% | SK-MEL-28 melanoma -22.9% | SK-MEL-2 melanoma -61.7% | EKVX NSCLC 7.01% | SN12C renal 2.57% | UO-31 renal 5.02% | TK-10 renal 1.34% | ACHN renal 6.35% | A498 renal -44.5% | CCRF-CEM leukemia 6.53% | MOLT-4 leukemia 5.23%
inactive: HCT-15 colon 44.3% | CAKI-1 renal 28.6%

COc1ccc(N2CCC(=O)NC2=S)cc1
inactive: HCT-15 colon 102% | HT29 colon 105% | SNB-75 CNS 96.6% | SNB-19 CNS 105% | U251 CNS 103% | PC-3 prostate 107% | SK-MEL-5 melanoma 99.2% | UACC-62 melanoma 99.2% | LOX IMVI melanoma 94.8% | SK-MEL-28 melanoma 111% | SK-MEL-2 melanoma 102% | EKVX NSCLC 102% | SN12C renal 98.3% | UO-31 renal 86.5% | TK-10 renal 100% | ACHN renal 104% | CAKI-1 renal 95.4% | A498 renal 108% | CCRF-CEM leukemia 111% | MOLT-4 leukemia 105%

C=C1C(=O)O[C@H]2[C@H]1CC/C(COC(=O)NCc1cc[nH]c1)=C\CC[C@@]1(C)O[C@@H]21
active: CCRF-CEM leukemia -15.9%
inactive: HCT-15 colon 24.6% | HT29 colon 42.6% | SNB-75 CNS 70.4% | SNB-19 CNS 83.2% | U251 CNS 68.2% | PC-3 prostate 51.7% | SK-MEL-5 melanoma 91.2% | UACC-62 melanoma 39.6% | LOX IMVI melanoma 32.3% | SK-MEL-28 melanoma 54.6% | SK-MEL-2 melanoma 70.5% | EKVX NSCLC 61.7% | SN12C renal 33.6% | UO-31 renal 58.3% | TK-10 renal 44.1% | ACHN renal 45.3% | CAKI-1 renal 39.1% | A498 renal 104% | MOLT-4 leukemia 18.6%

O=C(/C=C/c1ccc(Cl)cc1)c1cccc(Nc2nc(Nc3ccccc3)nc(Nc3ccccc3)n2)c1
inactive: HCT-15 colon 83.9% | HT29 colon 99.1% | SNB-75 CNS 71.9% | SNB-19 CNS 111% | U251 CNS 82.7% | PC-3 prostate 87.9% | SK-MEL-5 melanoma 85.6% | UACC-62 melanoma 96.9% | LOX IMVI melanoma 88.2% | SK-MEL-28 melanoma 100% | SK-MEL-2 melanoma 45.7% | EKVX NSCLC 106% | SN12C renal 102% | UO-31 renal 61.8% | TK-10 renal 92.6% | ACHN renal 92.9% | CAKI-1 renal 83.6% | A498 renal 95.2% | CCRF-CEM leukemia 76.2% | MOLT-4 leukemia 61.7%

COC(=O)CNC(=O)[C@H](Cc1ccccc1)NCc1ccncc1
inactive: HCT-15 colon 101% | HT29 colon 86.6% | SNB-75 CNS 92.4% | SNB-19 CNS 97.7% | U251 CNS 92.3% | PC-3 prostate 87.2% | SK-MEL-5 melanoma 101% | UACC-62 melanoma 99.3% | LOX IMVI melanoma 103% | SK-MEL-28 melanoma 114% | SK-MEL-2 melanoma 95.3% | EKVX NSCLC 99.5% | SN12C renal 99.3% | UO-31 renal 91.2% | TK-10 renal 88.5% | ACHN renal 107% | CAKI-1 renal 99.1% | A498 renal 88.3% | CCRF-CEM leukemia 86% | MOLT-4 leukemia 105%

O=C1/C(=C/c2ccc(Cl)c(Cl)c2)CN(C(=O)C(Cl)Cl)C/C1=C\c1ccc(Cl)c(Cl)c1
active: HCT-15 colon -62.1% | HT29 colon -4.7% | SNB-75 CNS -70.7% | SNB-19 CNS -93.7% | U251 CNS -92.4% | PC-3 prostate -45.6% | SK-MEL-5 melanoma -79.4% | UACC-62 melanoma -46.9% | LOX IMVI melanoma -91.7% | SK-MEL-28 melanoma -64.4% | SK-MEL-2 melanoma -3.03% | EKVX NSCLC -61.7% | SN12C renal -76% | UO-31 renal -99.3% | TK-10 renal -50.8% | ACHN renal -100% | CAKI-1 renal -74% | A498 renal -91.2% | CCRF-CEM leukemia 4.82% | MOLT-4 leukemia -0.286%

O=C(CCC(=O)N/N=C/c1ccccc1O)N/N=C/c1ccccc1O
inactive: HCT-15 colon 22.5% | HT29 colon 84.1% | SNB-75 CNS 78.6% | SNB-19 CNS 57.9% | U251 CNS 26% | PC-3 prostate 31.1% | SK-MEL-5 melanoma 36.3% | UACC-62 melanoma 24.9% | LOX IMVI melanoma 21% | SK-MEL-28 melanoma 45.2% | SK-MEL-2 melanoma 69.7% | EKVX NSCLC 41.1% | SN12C renal 70.2% | UO-31 renal 17.4% | TK-10 renal 44% | ACHN renal 18.7% | CAKI-1 renal 27.7% | A498 renal 80% | CCRF-CEM leukemia 25% | MOLT-4 leukemia 18.1%

C#Cc1ccc(NC(=O)c2ccc(/C=C/C(=O)c3nccn3C)cc2)cc1
active: HCT-15 colon -44.4% | HT29 colon -17.3% | SNB-75 CNS -98.3% | SNB-19 CNS -78.9% | U251 CNS -67% | PC-3 prostate -56.2% | SK-MEL-5 melanoma -94.3% | UACC-62 melanoma -50.7% | LOX IMVI melanoma -93% | SK-MEL-28 melanoma -30.7% | SK-MEL-2 melanoma -30.4% | EKVX NSCLC -75.4% | SN12C renal -37.5% | UO-31 renal -98.8% | TK-10 renal -2.59% | ACHN renal -72.1% | CAKI-1 renal -81.6% | A498 renal -70.3% | CCRF-CEM leukemia -9.16% | MOLT-4 leukemia -10%

COP(=O)(OC)C(C)(C)CC(=O)CC(C#N)(C#N)C(C#N)C#N
inactive: HCT-15 colon 93.3% | HT29 colon 107% | SNB-75 CNS 98.2% | SNB-19 CNS 99.3% | U251 CNS 97.3% | PC-3 prostate 92.5% | SK-MEL-5 melanoma 101% | UACC-62 melanoma 96.1% | LOX IMVI melanoma 100% | SK-MEL-28 melanoma 104% | SK-MEL-2 melanoma 118% | EKVX NSCLC 99.4% | SN12C renal 99.6% | UO-31 renal 85.1% | TK-10 renal 104% | ACHN renal 100% | CAKI-1 renal 96.4% | A498 renal 121% | MOLT-4 leukemia 104%
active: CCRF-CEM leukemia -30.3%

From PubChem BioAssay (NCI)
